In PubChem BioAssay AID2314 (National Center for Advancing Translational Sciences (NCATS), 2010):
“And” between values parts separate entries of the source, which are not always exact repeats. Equal entries are not always repeated. In all, about 300,000 compounds went through this assay and about 37,000 (12%) were called active. No stated cut-off is given here; in the data, active means max response mostly above about 13% (no sharp cut-off); inactive means mostly below about 14%. What follows is part of a selection rich in actives, with near analogues and random picks from the rest. A structure can be active in one record and inactive in another.

Assay: Cycloheximide Counterscreen for Small Molecule Inhibitors of Shiga Toxin; further: read at 38.3 µM for the half of the compounds with a filed dose; 0% is about no effect
Conditions: cell reporter, cycloheximide protein synthesis inhibition counterscreen; stronger effect = higher value
In the case of `CC(C)c1ccc(C2C(C(=O)c3ccco3)=C(O)C(=O)N2CC2CCCO2)cc1` (centres undefined), the max response is reported as 10.1% (inactive).
For `CCN1C(=NCC(C)C)N[C@@H](CCc2ccccc2)[C@H](C(=O)NCC(C)C)[C@H]1C`, the max response was 0.929% (inactive) and -2.38% (inactive).
With `Cc1ccc(/C=N/NC(=S)NC2CCCCC2)o1` the max response was 24.4% (active).
For `O=C(Cn1cc(C(F)(F)F)ccc1=O)N/N=C/c1ccc(Cl)cc1Cl`, the max response was -2% (inactive).
For `CC(C)(C)c1ccc(C(=O)NCc2nnc(SCC(=O)N3CCCc4ccccc43)n2-c2ccccc2)cc1`, the max response was -1.48% (inactive).
For `CCOc1ccc(C(=O)Nc2ccncc2)cc1`, the max response was 23.7% (active).
In the case of `CC(C)OC(=O)c1sc2nc3c(cc2c1N)C(=O)CCC3`, the max response is reported as 19.5% (active).
In the case of `C=CCNC(=O)c1ccccc1NC(=O)c1ccc(Cl)c(S(=O)(=O)Nc2cccc(C)c2C)c1`, the max response is reported as 1.27% (inactive).
For `COC(=O)C(C)Oc1ccc2c(c1)O/C(=C\c1cccc(Br)c1)C2=O` (centres undefined), the max response was 1.99% (inactive).
In the case of `CCCc1cc(C(=O)N2CCCC(CO)(CCCc3ccccc3)C2)n(C)n1` (centres undefined), the max response is reported as 9.31% (inactive).
With `Cc1cc(C)cc(C(=O)NC(CC(N)=O)c2ccc(N3CCC(N4CCCCC4)CC3)c([N+](=O)[O-])c2)c1` (centres undefined) the max response was -1.84% (inactive).
With `C=CCSc1nc2ccccc2[nH]1` the max response was 12.4% (inactive).
In the case of `COc1ccc(C(=O)C2CCCN(Cc3cccn3-c3ccccn3)C2)c(C)c1` (centres undefined), the max response is reported as -2.02% (inactive).
With `Cc1cccc(NC(=O)c2sc3nc4c(c(-c5ccco5)c3c2N)CCC4)c1` the max response was 20.8% (inactive).
In the case of `Cc1ccc(O)c(/C=N/NC(=O)COc2ccc3c(C)cc(=O)oc3c2)c1`, the max response is reported as -8.1% (inactive).
With `CSc1ccccc1NC(=O)Cc1ccc(Br)cc1` the max response was -3.62% (inactive).
For `O=C(NCCc1ccc(Cl)cc1)C1CCCN1C(=O)NCc1ccccc1` (centres undefined), the max response was -1.54% (inactive).
In the case of `COc1cccc(-c2coc3cc4oc(=O)c(CC(=O)O)c(C)c4cc23)c1`, the max response is reported as 7.42% (inactive).
For `COc1ccc(C2/C=C\CN(CC(C)C)CC(=O)N2Cc2ccc(F)cc2)cc1` (centres undefined), the max response was -4.65% (inactive) and -3.5% (inactive).
For `Cc1nnc(C)c2c(C)n(N)c(C)c12`, the max response was -2.66% (inactive).
In the case of `Cc1ccc(S(=O)(=O)NCCCn2ccnc2)cc1C(=O)NC(C)C`, the max response is reported as -2.94% (inactive).
With `NC(=O)Cn1c(=O)oc2ccccc21` the max response was -2.47% (inactive).
In the case of `O=C1NN(c2ccccc2)C(=O)/C1=C/c1ccc(-c2cccc(C(=O)O)c2)o1`, the max response is reported as 21% (inactive).
In the case of `CC(C)OC(=O)c1c(NC(=O)c2ccco2)sc2c1CCCC2`, the max response is reported as -0.728% (inactive).
In the case of `C/C(=N/NC(=O)c1ccc(Br)o1)c1ccc(C)o1`, the max response is reported as 78.1% (active).
With `CCC(C)Sc1nc2c(cnn2-c2ccc(F)cc2)c(=O)[nH]1` (centres undefined) the max response was 3.85% (inactive).
In the case of `CCOc1ccc(N/C=C/C(=O)c2cc(OC)c(OC)c(OC)c2)cc1`, the max response is reported as 3.1% (inactive).
With `CC(=O)N1CCOc2ccc(S(=O)(=O)N3CCN(c4cccc(C(F)(F)F)c4)CC3)cc21` the max response was -4.21% (inactive).
With `Cc1ccc(O)c(CCc2ccccc2)n1` the max response was 17.6% (active).
With `Cc1cccc(C(=O)NC(=S)N2CCN(c3ccc([N+](=O)[O-])cc3)CC2)c1` the max response was -1.96% (inactive).
In the case of `O=C(CSCc1ccc(Cl)cc1)N1CCCCC1`, the max response is reported as 44.9% (active).
With `Cc1cc(NC(=O)c2cnn3cccnc23)n(-c2ccccc2)n1` the max response was 0.387% (inactive).
With `CCC1(CC)C(=O)C2=C3C1[C@H](C(=O)OC)C=C(C(=O)OC)C[C@H]3[C@H]1C(=O)N(Cc3ccccc3)C(=O)[C@H]1[C@H]2C` (some centres undefined) the max response was -3.02% (inactive).
In the case of `COC(=O)c1ccc(NC(=O)CSc2nncn2-c2cccnc2)cc1`, the max response is reported as 3.92% (inactive).
For `CCOc1cc(/C=N/NC(=O)c2cc(-c3ccccc3)nc3ccccc23)ccc1O`, the max response was 17.7% (active).
With `O=S(=O)(Nc1ccc2[nH]ncc2c1)c1ccccc1Cl` the max response was -3.76% (inactive).
With `O=C(N/N=C/c1ccc(Cl)cc1)c1nc2ccc([N+](=O)[O-])cc2c(=O)[nH]1` the max response was -1.53% (inactive).
For `COc1cccc(NC(=O)[C@H](Cc2c[nH]c3ccccc23)NC(=O)[C@@H]2Cc3ccccc3CN2)c1`, the max response was 8.96% (inactive).
With `[O-][n+]1onc2c1CCc1[nH]c(-c3ccccc3)nc1-2` the max response was -2.38% (inactive).
In the case of `CN1CCN(c2ccc(NC(=O)c3ccc4c(c3)OCCO4)cc2Cl)CC1`, the max response is reported as 39.3% (active).
With `O=C(Oc1ccc(C(=S)N2CCOCC2)cc1)c1ccc(F)cc1` the max response was -3.82% (inactive).
In the case of `CCCCC(CCC(=O)Nc1ccc(C(=O)OCC)cc1)C(=O)O` (centres undefined), the max response is reported as 0.691% (inactive).
With `Cc1ccc(N/C=C/C(=O)c2ccccc2)cc1C` the max response was 45.6% (active).
In the case of `Cc1cc(-c2cccs2)nc(-n2cccc2)n1`, the max response is reported as 16.4% (inactive).
In the case of `CCCC(=O)N(CCN1CCOCC1)c1nc2ccc(OCC)cc2s1`, the max response is reported as 16.6% (inactive).
In the case of `O=C(CSc1ncnc2c1cnn2CCc1ccccc1)Nc1ccc(F)cc1`, the max response is reported as 2.37% (inactive).
For `O=C(COC(=O)c1ccccn1)Nc1cccc2ccccc12`, the max response was -1.89% (inactive).
For `Cn1ccnc1SCC(=O)Nc1ccc2c(c1)OCCO2`, the max response was 18% (inactive).
In the case of `Cc1cc(C)cc(NC(=O)N(C)Cc2ccccc2)c1`, the max response is reported as 4.9% (inactive).
In the case of `COc1ccc(OCC(=O)N2CCN(C(=O)COc3ccccc3)CC2)cc1`, the max response is reported as -5.08% (inactive).
For `CCOc1ccc(S(=O)(=O)Nc2ccc(OC)nc2)cc1`, the max response was -3.62% (inactive).
With `Cc1ccc(-n2c(-c3ccc(Cl)cc3)n[nH]c2=S)cc1` the max response was -1.99% (inactive).
For `CCOC(=O)C(NS(=O)(=O)c1ccc(C)cc1)(C(F)(F)F)P(=O)(OCC(C)C)OCC(C)C` (centres undefined), the max response was -2.77% (inactive).
In the case of `N/C(=N\OC(=O)CCC1CCCCC1)c1ccccn1`, the max response is reported as 38.6% (active).
In the case of `COc1cccc(-n2cc(C(=O)O)c3ccccc3c2=O)c1`, the max response is reported as -2.23% (inactive).
For `CCn1c(NC(=O)c2nn(C)cc2Br)nc2ccccc21`, the max response was -2.42% (inactive).
In the case of `C=CCc1ccccc1OCC(=O)N/N=C/c1ccccc1OCC`, the max response is reported as 9.76% (inactive).
In the case of `CC(NC(=O)C(=O)NN=C1CCC(C(C)(C)C)CC1)c1ccccc1` (centres undefined), the max response is reported as 1.38% (inactive).
In the case of `COc1ccc(CC(NC(C)=O)C(=O)NC2CCN(C(=O)c3ccc(Cl)cc3)CC2)cc1` (centres undefined), the max response is reported as -8.8% (inactive).
For `COc1ccccc1CN1CCN(C(c2ccccc2)c2ccccc2)CC1`, the max response was -1.72% (inactive).
With `COc1ccc(-c2nc(CS(=O)CC(=O)NCc3ccccn3)c(C)o2)cc1` (centres undefined) the max response was 7.49% (inactive).
In the case of `O=C(CN(c1cc(C(F)(F)F)ccc1Cl)S(=O)(=O)c1ccccc1)NCc1cccnc1`, the max response is reported as -4.73% (inactive).
With `c1csc(-c2nnc(COc3ccc4c(c3)OCO4)o2)c1` the max response was 43% (active).
With `O=C(NCc1ccco1)c1nc(-c2ccccc2)n(-c2ccccc2)n1` the max response was -1.99% (inactive).
For `CSCCNCc1cn(-c2ccc(F)cc2F)nc1-c1ccccc1C`, the max response was -0.8% (inactive).
In the case of `CC1(C)NC(=O)N(CCCCSc2ccc(Cl)cc2)C1=O`, the max response is reported as 6.3% (inactive).
With `O=C(NCCCNc1ccc([N+](=O)[O-])cc1Cl)c1ccccc1F` the max response was 11.2% (inactive).
In the case of `CC(=O)Oc1ccc(-c2cccc(C(=O)N3CCCCC3)c2)cc1`, the max response is reported as 12.6% (active).
With `CN(C)Cc1c(O)ccc2occ(C(O)c3ccccc3)c12` (centres undefined) the max response was 17.6% (active).
With `Cc1ccc(C(=O)NC2CC(C)(C)NC(C)(C)C2)c(C)c1` the max response was -4.92% (inactive).
For `Cc1nn(CC(=O)NCCc2ccccc2)c(=O)c2cc3occc3n12`, the max response was -3.95% (inactive).
For `CCOc1ccc2nc(NCCNC(=O)C(C)(C)C)c(C)cc2c1`, the max response was 3.67% (inactive).
With `O=C(Nc1ccc(CSc2ccccc2)cc1)c1ccc(CN2CCOCC2)cc1` the max response was -1.82% (inactive).
For `COc1ccc(CN2CCN(Cc3cn(C)nc3-c3ccccc3)CC2CCO)c(C)c1C` (centres undefined), the max response was 7.91% (inactive).
With `CC1(C)CC(CNCCC(c2ccc(F)cc2)c2ccco2)CCO1` (centres undefined) the max response was 0.614% (inactive).
In the case of `O=c1oc2ccccc2cc1-c1cn(-c2ccccc2)c(=S)[nH]1`, the max response is reported as 7.59% (inactive).
With `Cc1cccn2c(=O)c(/C=C(\C#N)C(N)=O)c(N3CCCCCC3)nc12` the max response was 12.8% (inactive).
For `Cc1c(Br)c([N+](=O)[O-])nn1CC(=O)N1CCN(Cc2ccccc2)CC1`, the max response was 14.4% (active).
With `COc1cc(OC)cc(C(=O)NCC(=O)OCc2csc(-c3ccccc3)n2)c1` the max response was 20.1% (active).
For `O=C(Cn1c[n+](CC(=O)c2ccc([N+](=O)[O-])cc2)cn1)c1ccc([N+](=O)[O-])cc1`, the max response was 1.46% (inactive) and 22.2% (active).
With `Cc1cccc(OCC(O)CN2CCN(S(=O)(=O)c3ccc(C)cc3C)CC2)c1` (centres undefined) the max response was 6.97% (inactive).
In the case of `O=C(NCCCN1CCCC1=O)C(=O)NCC1OCCN1S(=O)(=O)c1ccc(Br)cc1` (centres undefined), the max response is reported as 0.895% (inactive).
In the case of `CCC(C(=O)NCCC(C)C)N(Cc1ccccc1Cl)C(=O)c1snc(C(N)=O)c1N` (centres undefined), the max response is reported as -2.42% (inactive).
In the case of `Cn1c(=O)n(C)c2cc(C(=O)Nc3ccc4c(c3)OCO4)ccc21`, the max response is reported as 21.7% (active).
In the case of `CCCc1cc(=S)n2c([nH]c3ccccc32)c1C#N`, the max response is reported as 9.34% (inactive).
With `CSc1ccccc1-c1nnc(-c2ccc(Cl)cc2)o1` the max response was 29% (active).
For `Cn1c(Cc2cccc3ccccc23)nnc1SCC(=O)N1CCN(c2cccc(Cl)c2)CC1`, the max response was -3.1% (inactive).
In the case of `CC(C)[C@@H](NC(=O)OC(C)(C)C)C(=O)NCC1CCC(C(=O)N[C@@H](Cc2ccccc2)C(=O)O)CC1` (some centres undefined), the max response is reported as -1.77% (inactive).
For `CCC(C)NC(=O)c1cc(Cl)ccc1OC` (centres undefined), the max response was 5.03% (inactive).
With `O=C(Nn1cnnc1)c1cc(Cl)ccc1Cl` the max response was 1.72% (inactive).
In the case of `N/C(=N\OC(=O)Nc1ccc(Cl)c(Cl)c1)c1ncc(C(F)(F)F)cc1Cl`, the max response is reported as -4.62% (inactive).
In the case of `COC(=O)c1[nH]c2ccccc2c1NC(=O)CN1CCCc2ccccc21`, the max response is reported as 13.2% (inactive).
For `Fc1cccc2ncnc(OCc3ccccc3)c12`, the max response was 6.13% (inactive).
In the case of `O=C(Cc1cccc2ccccc12)NNC(=O)Nc1ccc(Cl)cc1`, the max response is reported as 28.4% (active).
